V-ATPase pHluor: alters yeast V-ATPase proton transport. response, % at 10 µM. 350,000 compounds, 0.37% hits. S. cerevisiae, pHLuorin cytosolic pH fluorescence. AID 504577; in the data active = response mostly above about 7.3%, no sharp cut-off; inactive = mostly below about 5.4%; also: actives read high
ADAM17 inh: inhibitors of human ADAM17. AID 720648. recombinant ADAM17, EDANS/DABCYL FRET peptide cleavage. 370,000 compounds, 0.83% hits. inhibition, % at 6.95 µM;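 active = inhibition above the mean of compounds lying between control limits plus 3 SD, set per campaign, cut at about 8.5% in these data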
Target sequence (P78536 215-824 limits assumed): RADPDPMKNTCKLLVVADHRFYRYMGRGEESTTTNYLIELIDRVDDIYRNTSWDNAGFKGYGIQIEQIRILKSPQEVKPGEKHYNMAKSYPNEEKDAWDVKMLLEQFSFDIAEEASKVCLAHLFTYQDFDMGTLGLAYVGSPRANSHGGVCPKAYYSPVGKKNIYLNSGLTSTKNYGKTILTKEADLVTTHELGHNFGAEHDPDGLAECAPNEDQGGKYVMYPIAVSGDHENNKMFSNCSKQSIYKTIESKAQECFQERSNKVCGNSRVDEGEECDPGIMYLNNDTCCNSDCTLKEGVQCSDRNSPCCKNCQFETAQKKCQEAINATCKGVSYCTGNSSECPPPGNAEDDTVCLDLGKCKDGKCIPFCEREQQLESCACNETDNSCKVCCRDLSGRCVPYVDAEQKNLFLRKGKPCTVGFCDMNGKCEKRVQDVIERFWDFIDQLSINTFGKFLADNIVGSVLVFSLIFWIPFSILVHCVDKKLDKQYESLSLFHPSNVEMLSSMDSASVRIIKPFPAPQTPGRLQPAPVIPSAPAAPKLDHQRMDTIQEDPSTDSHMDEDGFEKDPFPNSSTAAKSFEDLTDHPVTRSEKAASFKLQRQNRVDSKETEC
ADAM10 inh: inhibitors of human ADAM10; O14672; recombinant ADAM10, EDANS/DABCYL FRET peptide cleavage, 3 h; AID 720582; 370,000 compounds, 0.62% hits; inhibition, % at 7 µM;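 active = inhibition above a per-campaign cutoff equal to the mean of compounds falling between control-based bounds plus 3 SD, cut at about 20% in these data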
proKLK7 act: activators of human kallikrein-7 zymogen; activation, % at 7 µM; 370,000 compounds, 0.9% hits; AID 652039; purified proKLK7, EDANS-DABCYL substrate fluorescence; 100% is mature enzyme control, 0% vehicle;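 active = activation above the mean of all tested compounds plus 3 SD, computed per campaign excluding outliers beyond control limits, cut at about 13% in these data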
VATPase regulator: yeast V-ATPase proton transport regulation | shares compounds with V-ATPase pHluor | S. cerevisiae pHLuorin cytosolic pH | response, % at 10 µM | 980 compounds, 2% hits; in the data active = response above about 24%
A number is an active result; . = inactive; / = no result shown. A selection: hits, their analogues and other compounds. The true share with any hit is near 2.3%.

SMILES | V-ATPase pHluor | ADAM17 inh | ADAM10 inh | proKLK7 act | VATPase regulator
CCOC(=O)Cc1nc2ccccc2n(CC#N)c1=O | . | . | . | . | .
Cc1cccc2nc(-c3cccnc3)c(NCCC(C)C)n12 | 12 | . | . | . | .
CCOc1ccc(NC(=O)CSc2nc(N3CCOCC3)nc(N3CCOCC3)n2)cc1 | 8.7 | . | . | . | .
COc1cc(NC(=O)CCn2c(=O)[nH]c3ccsc3c2=O)cc(OC)c1 | 7.7 | . | . | . | .
COc1ccc(OC)c(S(=O)(=O)CC(=O)c2cc3ccccc3oc2=O)c1 | / | . | . | . | /
O=C(Nc1ccc([N+](=O)[O-])cc1)C1CC1(c1ccccc1)c1ccccc1 (stereo unspecified) | . | . | . | . | /
C[C@@H]1CN([C@H](C)CO)C(=O)CCCn2nncc2CO[C@@H]1CN(C)C(=O)Nc1ccccc1 | / | . | . | . | /
CC(C)(C)n1nc(C2CC2)c(Br)c1NC(=O)c1ccccc1Cl | / | . | . | . | /
CCOC(=O)Cn1c(C(C)=O)nc2ccccc21 | . | . | . | . | .
CCOc1ccc(-c2nnc(SCC(=O)NC3CC3)o2)cc1 | 10.0 | . | . | . | .
CCCCCOc1ccc2oc(=O)c3c(c2c1)CCCN3C(=O)CN1CCCC(C(=O)OCC)C1 (stereo unspecified) | 13 | . | . | . | .
COC(=O)[C@H]1Cc2c([nH]c3ccccc23)[C@H](c2ccccc2)N1 | . | . | . | . | /
O=C(NCCCCNC(=O)c1ccc(F)cc1)c1ccc(F)cc1 | . | . | . | . | .
C/C(=N\NC(=S)NC1CCCCC1)c1cccc(C(F)(F)F)c1 | 13 | . | . | . | .
NNC(=O)c1ccc(COCC(F)(F)F)cc1 | 9.1 | . | . | . | .
O=C(Nc1nc2ncccn2c1-c1ccccc1)c1ccccc1 | / | . | . | . | /
CC1(C(=O)Nc2ccccc2)CCN1C(=O)Cc1ccc(-c2ccccc2)cc1 (stereo unspecified) | / | . | . | . | /
Cc1ccccc1-c1ccccc1CN1[C@@H](C(C)C)COCCS1(=O)=O | 8.8 | . | . | . | .
Cc1c(-c2ccccc2)c(=O)oc2ccc(O)cc12 | . | . | . | . | /
COC(=O)[C@]12C[C@H](CC(=O)NCc3ccc(C)o3)C(=O)N(Cc3ccccc3)C1=C[C@H](C(C)C)O[C@@H]2C1CC1 | / | . | . | . | /
COC(=O)C1=C(C)N(C)C(=NCc2cccc(C(F)(F)F)c2)NC1c1cccc(Cl)c1 (stereo unspecified) | / | . | . | . | /
C[C@H]1[C@@H](NC(=O)c2cccc(N(C)C)c2)CC[C@@]23CCCN2C(=O)CCC[C@@H]13 | / | . | . | / | /
CCc1cc(=O)oc2c3c(cc(OCC(=O)NCc4ccco4)c12)OC(C)(C)CC3 | . | / | / | / | /
O=C(NC1CCCCC1)c1cc2nc(-c3ccco3)cc(C(F)(F)F)n2n1 | . | / | / | / | /
COc1ccc(CC(=O)Nc2ccc(-c3cn4ccccc4n3)cc2)cc1 | . | . | . | . | /
SMILES | V-ATPase pHluor | ADAM17 inh | ADAM10 inh | proKLK7 act | VATPase regulator
CC(=O)O[C@H]1CC[C@]2(C)C3CC[C@]4(C)[C@@H]([C@H](C)/C=C/[C@H](C)C(C)C)CC[C@H]4[C@@]34C=C[C@]2(C1)N(C(=O)c1ccccc1)O4 (stereo partly specified) | / | . | . | . | /
CC(Oc1ccccc1)c1ccnc2nc(/N=C/N(C)C)nn12 (stereo unspecified) | . | . | . | . | /
CCC(CC)c1nnc(NC(=O)Oc2ccccc2)s1 | 17 | . | . | . | .
COCCNC(=O)c1ccccc1NC(=O)c1ccc(OC)c(OC)c1 | 11 | . | . | . | .
COc1ccc(C2Nc3ccccc3C(=O)N2c2ccc(C)cc2)cc1Cn1nnc2ccccc21 (stereo unspecified) | . | . | . | . | /
COC(=O)C1=C(C)N(C)C(=NCC2CC2)NC1c1ccccc1 (stereo unspecified) | / | . | . | . | /
Cc1cccc(OC(=O)Nc2ccc(C(=O)O)c(O)c2)c1 | . | . | . | . | /
CCOC(=O)c1nc2c(ccc3ccccc32)cc1C | . | . | . | . | .
CC(=O)c1sc(=S)n(-c2ccc(Cl)cc2)c1C | . | . | . | . | .
CCOc1ccc(CCNC(=O)CSc2cc(=O)n(CC)c3ccccc23)cc1OCC | 14 | . | . | . | .
CCN(c1ccccc1)S(=O)(=O)c1ccc(C(=O)Nc2ccncc2)cc1 | . | . | . | . | /
CC(=O)c1cnn(-c2ccc(Cl)cc2)c1C | . | . | . | . | .
CCc1c(C)c(C#N)c2nc3ccccc3n2c1NCCCN(C)C | . | . | . | . | /
Cc1cc(C)cc(NS(=O)(=O)c2ccc3oc(=O)ccc3c2)c1 | 14 | . | . | . | .
CCc1ccc(/C(C)=N/NC(=O)CNC(=O)/C=C/c2ccco2)cc1 | 25 | / | / | / | .
O=C(NC1CCCC1)c1ccc2c(c1)N(Cc1ccc(F)cc1)CCS2 | . | . | . | . | /
C=CCNCCOc1c(C)cc(C)cc1Cl | 7.7 | . | . | . | .
COc1ccccc1NC(=O)c1ccc(COc2ccccc2OC)cc1 | 10 | . | . | . | .
c1ccc(Cc2nnc3sc(-c4ccccn4)nn23)cc1 | 11 | . | . | . | .
N#Cc1ccc(NC(=O)OC2CC3CC2[C@H]2CCCCN2C3)cc1 (stereo partly specified) | / | . | . | . | /
CCN=C1NC(c2ccccc2C(F)(F)F)C(C(=O)OC)=C(C)N1C (stereo unspecified) | / | . | . | . | /
CC1CCc2c(sc3ncn(Cc4ccc(C(=O)O)cc4)c(=O)c23)C1 (stereo unspecified) | 6.6 | . | . | . | .
CCOC(=O)Cn1cc(CN2C(C(=O)OC)CN(C3CC3)CCS2(=O)=O)nn1 (stereo unspecified) | / | . | . | . | /
CCOC(=O)Cn1c(=O)n(CC(=O)OCC)c2ccccc21 | . | . | . | . | .
Cc1ccc(C)c(NS(=O)(=O)c2ccc3oc(=O)ccc3c2)c1 | . | . | . | . | /
SMILES | V-ATPase pHluor | ADAM17 inh | ADAM10 inh | proKLK7 act | VATPase regulator
CC(C)[C@H]1COCCS(=O)(=O)N1Cc1ccccc1-c1ccccc1 | . | . | . | . | /
CCCCN1CC(COCc2ccccc2)Oc2cccc(N3CCCCC3)c2S1(=O)=O (stereo unspecified) | / | . | . | . | /
Cc1ccc(-c2nc(N)n(S(=O)(=O)c3ccc(C)cc3)n2)cc1 | 8.7 | . | . | . | .
COc1cccc(NC(=O)c2ccccc2-c2ccccc2)c1 | 8.8 | . | . | . | .
CCn1c(COc2ccc(C)cc2)nnc1SCc1cccc(C(F)(F)F)c1 | / | . | . | . | /
COC(=O)c1ccc(CN(c2ccccn2)S(=O)(=O)c2ccccc2)cc1 | . | . | . | . | /
C=CCc1c(C)nc(-c2ccccc2)nc1N/N=C/c1ccncc1 | . | . | . | . | /
CC(=O)CC[C@H]1CC[C@]2(CCCN(C(=O)c3ccccc3)C2)O1 | / | . | . | . | /
CCOC(=O)c1ccc(NC(=S)NC(=O)COc2ccccc2)cc1 | 65 | . | . | . | .
Cc1ccc(S(=O)(=O)NCC(=O)OCc2cc(=O)oc3c(C)c(C)ccc23)cc1C | . | . | . | . | /
Cc1cccc(NC(=O)CSc2nnc(-c3cccnc3)n2Cc2ccco2)c1C | / | . | . | . | /
CC(C)C[C@H](NC1(C(=O)NC2CCCCC2)CCN(C)CC1)C(=O)NCC(c1ccccc1)c1ccccc1 | / | . | . | / | /
CCOC(=O)[C@@]12CCC3=C1N(CCC3)C(=O)[C@H](CC(=O)N1CCCCC1)C2 | / | . | . | . | /
COC(=O)Cn1c(=O)c(C)nc2ccccc21 | . | . | . | . | .
COc1cc(NC(=O)Cn2cnc3c(NCc4ccccc4)ncnc32)cc(OC)c1OC | 11 | . | . | . | .
Cc1ccc(NC(=O)c2ccc(CS(=O)(=O)Cc3ccccc3C)o2)cc1C | / | . | . | . | /

Source: PubChem (several laboratories)
